Most compounds without a hit are left out; they make up all but 2.1% or so of the library.
Efa HMGR inh: inhibitors of E. faecalis class II HMGR, primary screen, biochemical, Enterococcus faecalis; purified E. faecalis HMGR, NADPH absorbance 340 nm kinetic; actives 0.41% (n = 190,000); inhibition, % at 10 µM; AID 1066, 2008;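 active means inhibition above a set limit, the median over all tested compounds plus 3 SD, cut at about 9.5% in these data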;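 further: enzyme runs in reverse so mevalonate oxidation gives rising NADPH absorbance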
Avidin bead fluor: green autofluorescence of compounds with avidin beads – biophysical, 488/530 nm, flow cytometry, artefact control, profiling panel; compound fluorescence 488/530 nm; active compounds read high; fluorescence (KMESF) at 10 µM; actives 0.38% (n = 220,000); AID 1775, 2009; in the data active means fluorescence above about 47
EP2 antag: human EP2 receptor antagonists, primary screen, TR-FRET cAMP, C6 glioma cells; Prostaglandin E2 receptor EP2 subtype (Homo sapiens), P43116; C6 glioma cells expressing human EP2; cells stimulated with saturating PGE2; inhibition, % at 25 µM; actives 0.52% (n = 260,000);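 active means percent inhibition above 40 after rounding to a whole number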;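 further: rat C6 glioma host cells with rolipram phosphodiesterase inhibitor present; the protocol text gives 20 µM as final concentration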
Target sequence (P43116 whole entry, looked up): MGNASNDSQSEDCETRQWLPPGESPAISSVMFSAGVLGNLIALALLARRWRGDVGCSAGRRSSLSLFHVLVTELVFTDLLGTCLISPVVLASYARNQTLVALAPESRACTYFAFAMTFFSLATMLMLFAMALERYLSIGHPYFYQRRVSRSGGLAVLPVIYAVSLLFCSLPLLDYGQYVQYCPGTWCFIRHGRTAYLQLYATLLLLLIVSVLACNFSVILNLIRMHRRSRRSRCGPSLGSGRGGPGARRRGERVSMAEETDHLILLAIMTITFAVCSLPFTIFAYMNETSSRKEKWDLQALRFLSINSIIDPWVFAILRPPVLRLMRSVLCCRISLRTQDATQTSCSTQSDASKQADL
GSH bead fluor: compound fluorescence on glutathione beads, profiling panel, artefact control, biophysical, 488/530 nm, flow cytometry. GSH beads flow cytometry, compound fluorescence 488/530 nm; active compounds read high. fluorescence (KMESF) at 10 µM. actives 0.25% (n = 190,000). AID 1776, 2009; in the data active means fluorescence above about 89;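 further: glutathione beads carrying GST-tagged Bcl family fusion proteins plus one bare bead set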
EP2 modulator: EP2 receptor modulators, cAMP readout, primary screen, cell-based, HTRF cAMP, PGE2 stimulation; EP2-expressing cells, cAMP HTRF FRET, PGE2 co-stimulation; actives 0.83% (n = 260,000); Prostaglandin E2 receptor EP2 subtype (Homo sapiens), P43116; AID 940, 2007; induction, % at 25 µM;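 active means compounds whose cAMP rise, as percent of the full-agonist control response, exceeds 60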;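 further: rat C6 glioma line stably carrying human EP2 under a CMV promoter; the protocol text gives 20 µM as final concentration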
Each line names hits and unclear results; the compound was inactive in the other large screens; ! = repeats disagree.

CSc1nc2sc3c(c2c2nnnn12)CCCC3	EP2 antag 66
Cn1c(SCC(=O)Nc2ccc(NC(=O)c3cccs3)cc2)nnc1-c1ccncc1	Efa HMGR inh 11
c1ccc(Cn2c(-c3ccco3)nc3nc4ccccc4nc32)cc1	EP2 modulator 62
CCOc1ccccc1OCCCC(=O)N1CCN(S(=O)(=O)c2cccc(F)c2)CC1	none
Cc1cc(C)c2oc(C(=O)Nc3ccc(S(=O)(=O)N4CCCC(C)C4)cc3)cc(=O)c2c1 (stereo unspecified)	Avidin bead fluor 93
CC(C)C(=O)N1CCC[C@@H]1Cn1nc(-c2cccs2)ccc1=O	none (no result: Efa HMGR inh, Avidin bead fluor, EP2 antag, GSH bead fluor)
CCOC(=O)c1c(NC(=O)CN2CCOCC2)sc2c1CCCC2	EP2 modulator 62.2
COc1ccc(NC(=O)c2ccc(N(C)S(C)(=O)=O)cc2)cc1OC	none
Cn1ncc([N+](=O)[O-])c1C(=O)NN	none (no result: Efa HMGR inh, Avidin bead fluor, GSH bead fluor)
O=S(=O)(c1ccccc1C(F)(F)F)N1CCC(O)(c2ccccn2)CC1	none (no result: Efa HMGR inh, Avidin bead fluor, GSH bead fluor)
O=C1CC(N(O)C2CC(=O)N(Cc3ccccc3)C2=O)C(=O)N1Cc1ccccc1 (stereo unspecified)	none
CC(=O)Nc1nc2ccc(F)cc2s1	none (no result: Efa HMGR inh, Avidin bead fluor, GSH bead fluor)
O=C1c2ccccc2C(=O)c2c(Nc3ccc4c5c(cccc35)C(=O)c3ccccc3-4)cccc21	EP2 antag 43 (no result: Efa HMGR inh, Avidin bead fluor, GSH bead fluor)
CCOCCCNCc1ccc(OCc2ccccc2Cl)cc1	none
O=C(CN1CCC2(CC1)NC(=O)c1ccccc1O2)Nc1cccc2ccccc12	none (no result: Efa HMGR inh, Avidin bead fluor, GSH bead fluor)
CNC(=S)N(Cc1ccc(F)cc1)Cc1cc2cc(C)c(C)cc2[nH]c1=O	none (no result: Efa HMGR inh, Avidin bead fluor, GSH bead fluor)
CCN(CC)S(=O)(=O)c1ccc(S(=O)(=O)N2CCN(Cc3ccccc3)CC2)cc1	none (no result: Efa HMGR inh, Avidin bead fluor, GSH bead fluor)
CCN1C(=O)/C(=C/N(C)C)c2ccccc21	none
Cc1ccc(CS(=O)(=O)c2ccc(C(=O)N3CCN(c4ccccn4)CC3)cc2[N+](=O)[O-])cc1	Avidin bead fluor 60
COc1ccc(N(CC(=O)Nc2cc(C)on2)S(=O)(=O)c2cc(C)ccc2C)cc1	none
Cc1ccc2c(c1)N(CC(=O)N1c3ccccc3Sc3ccccc31)C(=O)CO2	EP2 modulator 63 (no result: Efa HMGR inh, Avidin bead fluor, GSH bead fluor)
CC(C)C(=O)NCCc1nc(-c2ccccc2Cl)no1	none (no result: Efa HMGR inh, Avidin bead fluor, GSH bead fluor, EP2 modulator)
O=C(CN1CCOCC1)Nc1sc2c(c1C(=O)c1ccccc1)CCC2	none (no result: Efa HMGR inh, Avidin bead fluor, GSH bead fluor)
NC(=O)c1nnn(Cc2cc(Cl)c(C(=O)c3ccc(Cl)cc3)c(Cl)c2)c1N	EP2 antag 44 (no result: Efa HMGR inh, Avidin bead fluor, GSH bead fluor)
CC(Sc1nnc(Cc2cccs2)n1C1CCCCC1)C(=O)N1CCc2ccccc21 (stereo unspecified)	Avidin bead fluor 48
COc1ccccc1CN(Cc1cc2c(C)cc(C)cc2[nH]c1=O)C(=O)C1CCCCC1	none (no result: Efa HMGR inh, Avidin bead fluor, GSH bead fluor)
COc1cc2c(cc1NC(=O)CSc1nnc(Cc3cccs3)n1Cc1ccco1)oc1ccccc12	none
NS(=O)(=O)c1cc(C(=O)OCC(=O)c2ccc3c(c2)OCCO3)ccc1Cl	Avidin bead fluor 51
C=C(C)Cn1c(-c2ccncc2)n[nH]c1=S	Efa HMGR inh 19.3
Cc1cc2c(s1)c1cnn(CCC(N)=O)c(=O)c1n2Cc1ccc(F)cc1	none (no result: Efa HMGR inh, Avidin bead fluor, EP2 antag, GSH bead fluor)
CCN1C(=O)/C(=C\N(C)C)c2ccccc21	Efa HMGR inh 11
O=c1ccc2[n+]([O-])c3ccc(O)cc3oc-2c1	EP2 antag 83 (no result: Efa HMGR inh, GSH bead fluor)
O=C(Nc1ccc(C(=O)O)cc1)/C(=C/c1cccc(Br)c1)NC(=O)c1ccco1	EP2 modulator 63
O=C(CSc1nc(-c2cccs2)cc(C(F)(F)F)n1)N1CCc2ccccc21	none (no result: Efa HMGR inh, Avidin bead fluor, GSH bead fluor)
CC(=O)Oc1ccc2oc3c(c2c1)C(=O)CCC3	GSH bead fluor 260
CCOc1ccc(S(=O)(=O)Nc2ccc(O)c(Sc3ncn[nH]3)c2)cc1	none (no result: Avidin bead fluor, EP2 antag)
CCc1nnc(NC(=O)CSc2nnc3c(C)cc4cc(C)cc(C)c4n23)s1	none (no result: Efa HMGR inh, Avidin bead fluor, GSH bead fluor)
COc1cc2c(cc1NC(=O)CSc1nnc(Cc3cccs3)n1C)oc1ccccc12	Avidin bead fluor 105
O=C(CSc1nc2sc3c(c2c(=O)[nH]1)CCCC3)Nc1cccc(F)c1	none (no result: Efa HMGR inh, Avidin bead fluor, GSH bead fluor)
Cc1ccc(Nc2c3c(nc4ncnn24)CCC3)cc1	Avidin bead fluor 82
